{"source": "PubChem BioAssay (Tox21)", "key": {"[1]": {"target": "Progesterone receptor (Homo sapiens) (UniProt P06401)", "sequence (P06401 whole entry, looked up)": "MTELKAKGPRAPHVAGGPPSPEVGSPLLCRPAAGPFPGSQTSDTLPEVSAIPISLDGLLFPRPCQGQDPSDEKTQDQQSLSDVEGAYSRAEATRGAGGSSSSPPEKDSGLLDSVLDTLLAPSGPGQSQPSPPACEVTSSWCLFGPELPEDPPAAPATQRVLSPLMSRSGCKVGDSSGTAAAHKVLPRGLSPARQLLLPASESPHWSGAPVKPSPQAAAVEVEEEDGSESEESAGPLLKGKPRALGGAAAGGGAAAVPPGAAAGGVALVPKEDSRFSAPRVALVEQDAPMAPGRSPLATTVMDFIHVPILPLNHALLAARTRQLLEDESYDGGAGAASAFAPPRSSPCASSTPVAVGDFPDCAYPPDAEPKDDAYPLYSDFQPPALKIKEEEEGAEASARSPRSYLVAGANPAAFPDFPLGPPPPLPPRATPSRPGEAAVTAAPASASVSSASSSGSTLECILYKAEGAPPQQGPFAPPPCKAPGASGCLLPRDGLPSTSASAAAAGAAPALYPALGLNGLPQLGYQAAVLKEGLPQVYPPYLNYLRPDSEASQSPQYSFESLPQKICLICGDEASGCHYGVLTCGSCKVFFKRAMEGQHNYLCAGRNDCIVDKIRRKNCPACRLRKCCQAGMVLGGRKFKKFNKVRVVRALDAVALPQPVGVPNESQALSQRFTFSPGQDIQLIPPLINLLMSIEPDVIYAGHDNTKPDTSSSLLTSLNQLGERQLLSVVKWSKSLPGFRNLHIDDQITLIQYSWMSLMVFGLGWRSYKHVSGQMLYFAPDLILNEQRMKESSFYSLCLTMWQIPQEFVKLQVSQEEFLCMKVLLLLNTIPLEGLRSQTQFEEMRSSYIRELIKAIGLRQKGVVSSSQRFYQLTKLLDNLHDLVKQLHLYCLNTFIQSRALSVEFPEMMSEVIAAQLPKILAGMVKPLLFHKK", "test": "qHTS assay to identify small molecule agonists of the progesterone receptor (PR) signaling pathway (AID 1346784; calls by dose curve; further: nearly all actives have a fitted effect of over 30% in size; further: potency means the concentration at half of the fitted maximal effect)", "in_short": "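Beta-lactamase reporter read-out: after 16 hr compound treatment at 37C and a further 2 hr at room temperature with LiveBLAzer B/G FRET substrate, fluorescence was measured in PR-UAS-bla HEK 293T cells grown in 2% charcoal-stripped serum.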"}, "[2]": {"target": "Progesterone receptor (Homo sapiens) (UniProt P06401)", "test": "qHTS assay to identify small molecule antagonists of the progesterone receptor (PR) signaling pathway (AID 1346795; active means well fitted inhibition curve with a large enough effect in the signal ratio in the repeat runs, not every such curve was filed as active; the % refers to the signal ratio; further: potency means the concentration at half of the fitted maximal effect)", "in_short": "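Read-out is fluorescence from the LiveBLAzer B/G FRET substrate, cleaved by a UAS-controlled beta-lactamase in PR-UAS-bla HEK293T cells after 16 hr exposure to compound plus 1 nM promegestone (final), followed by 2 hr at room temperature.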"}, "[3]": {"test": "qHTS assay to identify small molecule antagonists of the progesterone receptor (PR) signaling pathway - cell viability counter screen (AID 1346798); further: nearly all actives have a fitted effect of over 50% in size; further: potency means the concentration at half of the fitted maximal effect", "in_short": "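HEK293T PR-UAS-bla, 2% charcoal-stripped FBS; 4 hr pre-plate; cpd + R5020, 16 h 37C; LiveBLAzer read first; then CellTiter-Glo 30 min RT, luminescence.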"}, "[4]": {"test": "qHTS assay to identify small molecule agonists of the progesterone receptor (PR) signaling pathway - cell viability counter screen (AID 1346799; calls by dose curve; further: nearly all actives have a fitted effect of over 45% in size)", "in_short": "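Luminescence from CellTiter-Glo, added after the beta-lactamase FRET read in the same wells, gave cytotoxicity in PR-UAS-bla HEK293T cells treated with compounds for 16 hr at 37C.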"}, "[5]": {"test": "qHTS assay to identify small molecule antagonists of the TGF-beta/Smad signaling pathway - cell viability counter screen (AID 1346824); further: nearly all actives have a fitted effect of over 50% in size", "in_short": "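Cytotoxicity counter-screen run in the same wells as the beta-lactamase Smad reporter read: CellTiter-Glo luminescence after 30 min at room temperature. HEK 293T SBE-bla cells had 5 hr compound exposure at 37 C with TGF-beta1 (0.25 ng/mL stock).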"}, "[6]": {"test": "qHTS assay to identify small molecule agonists of the TGF-beta/Smad signaling pathway - cell viability counter screen (AID 1346829); further: top concentration of the series differs between compounds; nearly all actives have a fitted effect of over 45% in size", "in_short": "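Cytotoxicity counter screen: CellTiter-Glo luminescence (30 min, room temperature) measured in the SBE-bla HEK 293T reporter wells after 5 hr compound treatment at 37 C and the 2 hr substrate step.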"}, "[7]": {"test": "qHTS assay to identify small molecule agonists of the TGF-beta/Smad signaling pathway (AID 1346859; active means well fitted activation curve with a large enough effect in the signal ratio in the repeat runs, not every such curve was filed as active; the % refers to the signal ratio; further: series mostly up to about 77 µM)", "in_short": "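SBE-bla HEK 293T, 4,000 cells/well, plated o/n; cpd in DMSO, 5 hr, 37 C/5% CO2; B/G FRET substrate 2 hr RT; ex 405, em 460/530 nm.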"}, "[8]": {"test": "Human pregnane X receptor (PXR) small molecule agonists, qHTS cell viability counter screen (AID 1346977); further: nearly all actives have a fitted effect of over 50% in size; further: potency means the concentration at half of the fitted maximal effect", "in_short": "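PXR-Luc HepG2, 2,000 cells/well, 5% charcoal-stripped FBS; 5hr settle; cpd 24hr, 37C/5% CO2; CellTiter-Fluor at 23hr, read 1hr later (fluorescence).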"}, "[9]": {"target": "Thyrotropin-releasing hormone receptor (Homo sapiens) (UniProt P34981)", "sequence (P34981 whole entry, looked up)": "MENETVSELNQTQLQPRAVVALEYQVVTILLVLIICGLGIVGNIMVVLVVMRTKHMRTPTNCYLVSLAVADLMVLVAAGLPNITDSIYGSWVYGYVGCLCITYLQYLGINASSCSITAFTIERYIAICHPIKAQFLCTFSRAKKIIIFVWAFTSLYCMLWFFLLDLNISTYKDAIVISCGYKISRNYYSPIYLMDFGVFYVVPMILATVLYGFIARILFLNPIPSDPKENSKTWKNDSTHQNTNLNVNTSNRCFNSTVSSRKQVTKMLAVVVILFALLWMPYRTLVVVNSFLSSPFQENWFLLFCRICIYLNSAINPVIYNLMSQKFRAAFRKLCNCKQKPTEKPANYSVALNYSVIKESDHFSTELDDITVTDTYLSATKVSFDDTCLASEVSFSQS", "test": "qHTS assay to identify small molecule antagonists of the thyrotropin-releasing hormone receptor (TRHR) signaling pathway (AID 1346877; active means well fitted inhibition curve with a large enough effect in the repeat runs, not every such curve was filed as active; further: series mostly up to about 51 µM)", "in_short": "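Kinetic fluorescence (3 min, 1 s resolution) following stimulation with TRH at 1 nM final; HEK293 cells bearing human TRHR; 5 min compound preincubation at RT; concentration-response over 15 points, triplicates.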"}, "[10]": {"target": "Thyrotropin-releasing hormone receptor (Homo sapiens) (UniProt P34981)", "test": "qHTS assay to identify small molecule agonists of the thyrotropin-releasing hormone receptor (TRHR) signaling pathway (AID 1346891; calls by dose curve; further: series mostly up to about 58 µM)", "in_short": "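Intracellular calcium rise, read as fluorescence every second for 3 min, served as the agonist signal in dye-loaded HEK293 cells expressing TRHR; each compound ran at 15 concentrations in triplicate.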"}}, "note": "A number with no mark means an inactive call. Inconclusive results are not listed. Entries that show only a call come without a potency. Calls of active or inactive are those of the source. Unless noted, the call rests on the fitted dose curve; in most records, active means well fitted curve in the direction sought with a large enough effect in the repeat runs; inconclusive means weak or mixed curves; inactive means no such curve, though single readings can be large; an effect the other way counts as inactive or inconclusive.", "data": [{"compound": "CC(C)O.CC(C)O.CCOC(=O)/C=C(\\C)O.CCOC(=O)/C=C(\\C)O.[Ti]", "values": [{"measurement": "Potency", "setting": "[1]", "value": "inactive"}, {"measurement": "Potency", "setting": "[2]", "value": "inactive"}, {"measurement": "Potency", "setting": "[3]", "value": "inactive"}, {"measurement": "Potency", "setting": "[4]", "value": "inactive"}, {"measurement": "Potency", "setting": "[5]", "value": "inactive"}, {"measurement": "outcome", "setting": "[6]", "value": "inactive"}, {"measurement": "Potency", "setting": "[7]", "value": "inactive"}, {"measurement": "Potency", "setting": "[8]", "value": "inactive"}]}, {"compound": "CCNc1cc(O)ccc1C", "values": [{"measurement": "Potency", "setting": "[1]", "value": "inactive"}, {"measurement": "Potency", "setting": "[2]", "value": "inactive"}, {"measurement": "Potency", "setting": "[3]", "value": "inactive"}, {"measurement": "Potency", "setting": "[5]", "value": "inactive"}, {"measurement": "outcome", "setting": "[6]", "value": "inactive"}, {"measurement": "Potency", "setting": "[7]", "value": "inactive"}, {"measurement": "outcome", "setting": "[9]", "value": "inactive"}, {"measurement": "Potency", "setting": "[10]", "value": "inactive"}]}, {"compound": "C#Cc1cccc(Nc2ncnc3cc(OCCOC)c(OCCOC)cc23)c1", "values": [{"measurement": "Potency", "setting": "[1]", "value": "inactive"}, {"measurement": "Potency", "setting": "[2]", "value": "inactive"}, {"measurement": "Potency", "setting": "[4]", "value": "inactive"}, {"measurement": "Potency", "setting": "[5]", "value": "inactive"}, {"measurement": "outcome", "setting": "[6]", "value": "inactive"}]}, {"compound": "CC(=O)[O][Al][O]C(C)=O", "values": [{"measurement": "Potency", "setting": "[1]", "value": "inactive"}, {"measurement": "Potency", "setting": "[2]", "value": "inactive"}, {"measurement": "Potency", "setting": "[3]", "value": "inactive"}, {"measurement": "Potency", "setting": "[5]", "value": "inactive"}, {"measurement": "outcome", "setting": "[6]", "value": "inactive"}, {"measurement": "Potency", "setting": "[7]", "value": "inactive"}, {"measurement": "Potency", "setting": "[8]", "value": "inactive"}]}, {"compound": "COc1ccc2cccc(CCNC(C)=O)c2c1", "values": [{"measurement": "Potency", "setting": "[1]", "value": "inactive"}, {"measurement": "Potency", "setting": "[2]", "value": "inactive"}, {"measurement": "Potency", "setting": "[3]", "value": "inactive"}, {"measurement": "Potency", "setting": "[5]", "value": "inactive"}, {"measurement": "outcome", "setting": "[6]", "value": "inactive"}, {"measurement": "Potency", "setting": "[7]", "value": "inactive"}, {"measurement": "outcome", "setting": "[9]", "value": "inactive"}, {"measurement": "Potency", "setting": "[10]", "value": "inactive"}, {"measurement": "Potency", "setting": "[8]", "value": "inactive"}]}, {"compound": "O=C(NCCO[N+](=O)[O-])c1cccnc1", "values": [{"measurement": "Potency", "setting": "[1]", "value": "inactive"}, {"measurement": "Potency", "setting": "[2]", "value": "inactive"}, {"measurement": "Potency", "setting": "[3]", "value": "inactive"}, {"measurement": "Potency", "setting": "[5]", "value": "inactive"}, {"measurement": "outcome", "setting": "[6]", "value": "inactive"}, {"measurement": "outcome", "setting": "[9]", "value": "inactive"}, {"measurement": "Potency", "setting": "[10]", "value": "inactive"}, {"measurement": "Potency", "setting": "[8]", "value": "inactive"}]}, {"compound": "CCCCC(=O)OCC(=O)[C@H]1[C@H](C)C[C@H]2[C@@H]3C[C@H](F)C4=CC(=O)C=C[C@]4(C)[C@@]3(F)[C@@H](O)C[C@@]21C", "values": [{"measurement": "Potency", "setting": "[1]", "value": "0.0133 µM (active)"}, {"measurement": "Potency", "setting": "[2]", "value": "inactive"}, {"measurement": "Potency", "setting": "[3]", "value": "inactive"}, {"measurement": "Potency", "setting": "[5]", "value": "inactive"}, {"measurement": "outcome", "setting": "[6]", "value": "inactive"}, {"measurement": "Potency", "setting": "[7]", "value": "inactive"}, {"measurement": "Potency", "setting": "[8]", "value": "inactive"}]}, {"compound": "CCCCCCCCCOS(=O)(=O)O", "values": [{"measurement": "Potency", "setting": "[1]", "value": "inactive"}, {"measurement": "Potency", "setting": "[2]", "value": "inactive"}, {"measurement": "Potency", "setting": "[4]", "value": "inactive"}, {"measurement": "Potency", "setting": "[5]", "value": "inactive"}, {"measurement": "outcome", "setting": "[6]", "value": "inactive"}, {"measurement": "Potency", "setting": "[7]", "value": "inactive"}, {"measurement": "outcome", "setting": "[9]", "value": "inactive"}, {"measurement": "Potency", "setting": "[10]", "value": "inactive"}, {"measurement": "Potency", "setting": "[8]", "value": "inactive"}]}, {"compound": "CCn1cc(C(=O)O)c(=O)c2cnc(N3CCNCC3)nc21", "values": [{"measurement": "Potency", "setting": "[1]", "value": "inactive"}, {"measurement": "Potency", "setting": "[2]", "value": "inactive"}, {"measurement": "Potency", "setting": "[3]", "value": "inactive"}, {"measurement": "Potency", "setting": "[5]", "value": "inactive"}, {"measurement": "outcome", "setting": "[6]", "value": "inactive"}, {"measurement": "Potency", "setting": "[7]", "value": "inactive"}, {"measurement": "outcome", "setting": "[9]", "value": "inactive"}, {"measurement": "Potency", "setting": "[10]", "value": "inactive"}, {"measurement": "Potency", "setting": "[8]", "value": "inactive"}]}, {"compound": "C/C=C(/C(=C/C)c1ccc(OC(C)=O)cc1)c1ccc(OC(C)=O)cc1", "values": [{"measurement": "Potency", "setting": "[1]", "value": "inactive"}, {"measurement": "Potency", "setting": "[2]", "value": "8.41 µM (active)"}, {"measurement": "Potency", "setting": "[3]", "value": "inactive"}, {"measurement": "Potency", "setting": "[5]", "value": "inactive"}, {"measurement": "outcome", "setting": "[6]", "value": "inactive"}, {"measurement": "Potency", "setting": "[7]", "value": "inactive"}, {"measurement": "outcome", "setting": "[9]", "value": "inactive"}, {"measurement": "Potency", "setting": "[10]", "value": "inactive"}, {"measurement": "Potency", "setting": "[8]", "value": "inactive"}]}, {"compound": "Cc1cccc(C)c1NC(=O)CN(CC(=O)O)CC(=O)O", "values": [{"measurement": "Potency", "setting": "[1]", "value": "inactive"}, {"measurement": "Potency", "setting": "[2]", "value": "inactive"}, {"measurement": "Potency", "setting": "[3]", "value": "inactive"}, {"measurement": "Potency", "setting": "[5]", "value": "inactive"}, {"measurement": "outcome", "setting": "[6]", "value": "inactive"}, {"measurement": "Potency", "setting": "[7]", "value": "inactive"}, {"measurement": "outcome", "setting": "[9]", "value": "inactive"}, {"measurement": "Potency", "setting": "[10]", "value": "inactive"}, {"measurement": "Potency", "setting": "[8]", "value": "inactive"}]}, {"compound": "O=C(O)c1ccco1", "values": [{"measurement": "Potency", "setting": "[1]", "value": "inactive"}, {"measurement": "Potency", "setting": "[2]", "value": "inactive"}, {"measurement": "Potency", "setting": "[3]", "value": "inactive"}, {"measurement": "outcome", "setting": "[6]", "value": "inactive"}, {"measurement": "Potency", "setting": "[7]", "value": "inactive"}, {"measurement": "outcome", "setting": "[9]", "value": "inactive"}, {"measurement": "Potency", "setting": "[10]", "value": "inactive"}, {"measurement": "Potency", "setting": "[8]", "value": "inactive"}]}, {"compound": "Nc1ccc(N)c2c1C(=O)c1ccccc1C2=O", "values": [{"measurement": "Potency", "setting": "[1]", "value": "inactive"}, {"measurement": "Potency", "setting": "[2]", "value": "inactive"}, {"measurement": "Potency", "setting": "[3]", "value": "27.3 µM (active)"}, {"measurement": "Potency", "setting": "[5]", "value": "inactive"}, {"measurement": "outcome", "setting": "[6]", "value": "inactive"}, {"measurement": "Potency", "setting": "[7]", "value": "inactive"}, {"measurement": "outcome", "setting": "[9]", "value": "inactive"}, {"measurement": "Potency", "setting": "[10]", "value": "inactive"}, {"measurement": "Potency", "setting": "[8]", "value": "9.69 µM (active)"}]}]}
